# Compound activity from PubChem.
# VP16 counter: Gal4-VP16 reporter inhibition counter-screen | 3.5% of 310,000 active | Drosophila S2 Gal4-VP16 UAS-luciferase, luminescence, 20 h | AID 2546 | Potency, µM (highest dose often 53.6 µM), inactives show top-dose activity, negative = inhibition, usual class: inhibitors;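 further: Gal4-VP16 expression switched on by copper sulfate through the metallothionein promoter; potency means the concentration at half of the fitted maximal effect; on the % scale 0 is the no-effect control and ±100 the full control effect; nearly all actives have a fitted effect of over 50% in size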
# BRCA1 expr up: activators of BRCA1 expression | MCF7-BRCA1-FFLuc reporter, luminescence, 48 h; response scale: scaled: vehicle 0%, 10 µM genistein 100% | Potency, µM (top dose mostly 46.1 µM), without a hit: at the top dose activation, hits mostly activators | 1.1% of 380,000 active | AID 624202; further: potency means the concentration at half of the fitted maximal effect; nearly all actives have a fitted effect of over 80% in size
#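 Quantitative HTS in MCF7 cells stably reporting BRCA1 expression via firefly luciferase. Compound treatment lasts 48 h at 37 °C in phenol-red free MEM. Activation is expressed relative to genistein at 10 microM and DMSO.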
# RORgamma inh: inhibitors of mouse ROR gamma transcriptional activity | Drosophila S2 Gal4-RORgamma UAS-luciferase reporter, 20 h | Potency, µM (doses to about 53.6 µM), inactives show at the highest dose activity change, negative = inhibition, hits mostly inhibitors | 5.4% of 310,000 active | AID 2551; further: potency means the concentration at half of the fitted maximal effect; on the % scale 0 is the no-effect control and ±100 the full control effect; nearly all actives have a fitted effect of over 60% in size
# Target sequence (P51450 whole entry, looked up, the tested form may be a part): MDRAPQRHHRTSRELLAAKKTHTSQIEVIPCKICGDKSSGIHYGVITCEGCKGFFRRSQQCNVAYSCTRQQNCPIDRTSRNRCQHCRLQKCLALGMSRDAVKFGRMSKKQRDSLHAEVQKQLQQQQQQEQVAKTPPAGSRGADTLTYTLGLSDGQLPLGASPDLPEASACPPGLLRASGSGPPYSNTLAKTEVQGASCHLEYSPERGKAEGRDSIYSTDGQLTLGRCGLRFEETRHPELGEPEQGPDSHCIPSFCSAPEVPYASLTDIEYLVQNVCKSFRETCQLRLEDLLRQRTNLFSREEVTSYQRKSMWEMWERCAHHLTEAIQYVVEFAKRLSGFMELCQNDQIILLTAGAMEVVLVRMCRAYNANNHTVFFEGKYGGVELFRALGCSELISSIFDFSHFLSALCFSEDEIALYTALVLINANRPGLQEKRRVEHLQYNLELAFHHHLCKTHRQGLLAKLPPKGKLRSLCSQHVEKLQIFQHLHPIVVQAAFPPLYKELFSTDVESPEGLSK
#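 Schneider cells (Drosophila), stable Gal4 DBD–ROR gamma + UAS-luc; 1 hr cmpd preincubation; Cu2+ induction 700 uM final; 20 hr ambient; luminescence.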
# Giardia kill: kills Giardia lamblia; activity change, % at 7.66 µM, hits read low; 0.15% of 340,000 active; Giardia lamblia trophozoite viability; AID 540267; in the data active means activity change below about -80%; inconclusive means between about -30% and that limit;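 further: parasites exposed to compound for two days anaerobically before the ATP read; on the % scale 0 is the no-effect control and ±100 the full control effect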
#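 Giardia lamblia trophozoites (100 cells/well) were incubated with compounds for 48 h at 37 deg C under anaerobic conditions. Viability was read as ATP content by one-step luminescence after 15-30 min at room temperature.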
# p53 reactivation: mutant p53 re-activation in reporter cells; H1299 p53-A138V BP100-luciferase reporter, luminescence, 24 h; Potency, µM (highest dose often 92.2 µM), without a hit: top-dose activity change, positive = activation, hits mostly activators; AID 504706; 0.063% of 320,000 active; further: potency means the concentration at half of the fitted maximal effect; % of control where 0% means no effect; nearly all actives have a fitted effect of over 45% in size
#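 H1299 (p53-null), stable ts p53-A138V + BP100-Luc; 1000 cells/well, Opti-MEM/10% FBS; cpd 4 pt, 1:5; 24 h, 37 deg C, 5% CO2; detection reagent 10 min RT; luminescence.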
# ELG1 repair inh: ELG1-dependent DNA repair inhibition; HEK293T ELG1-luciferase reporter, luminescence, 16 h; DNA damage induced by 5-fluorouridine; Potency, µM (titrated, usually from 46.1 µM), for inactives: at the highest dose activity change, negative = inhibition, hits mostly inhibitors; 2.3% of 330,000 active; further: potency means the concentration at half of the fitted maximal effect; on the % scale 0 is the no-effect control and ±100 the full control effect; nearly all actives have a fitted effect of over 55% in size
#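 Overnight (16 hr) co-exposure of 2,000 cells/well to 5-fluorouridine and compound at 37 °C preceded detection. Luciferase was quantified via ONE-Glo luminescence; loss of signal denotes inhibition.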
# Numbers without * were called inactive; ? = inconclusive; / = not tested or not shown; [ ] = another dose, or the depositor's remark. The list is not random: actives were taken first. Their share in the collection is about 7.6%. Unless noted, the call rests on the fitted dose curve; in most records, active means well fitted curve in the direction sought with a large enough effect; inconclusive means small, poorly fitted or top-dose-only effect, or another doubt; inactive means no such curve, though single readings can be large; an effect the other way counts as inactive or inconclusive.
SMILES,VP16 counter,BRCA1 expr up,RORgamma inh,Giardia kill,p53 reactivation,ELG1 repair inh
Cc1cc(C)cc(-n2ncc3c2CCCC3NC(=O)CN2CCCC2=O)c1 (stereo not given),-3.5%,6.2%,-5.6%,17.3,-1.0%,0.0%
CCn1c(CN2c3ccccc3Sc3ccccc32)n[nH]c1=S,?,-16.8%,2.82µM*,-19.6,-3.5%,-1.9%
COc1ccc(Cl)cc1NC(=O)CN(C)C(=O)c1cn(-c2ccccc2)nc1-c1cccnc1,/,-52.0%,/,11.1,-17.3%,?
CC(C1CC1)N(Cc1ccccc1)C(=S)Nc1ccccc1Cl (stereo not given),?,-20.2%,10µM*,-0.4,1.3%,?
Cc1ncc([N+](=O)[O-])n1CCOC(=O)NC(Nc1ccc(F)cc1)C(Cl)(Cl)Cl (stereo not given),1.3%,-0.6%,-0.5%,?,-6.4%,29.5%
Cn1cc(Cl)c(C(=O)OCC(=O)Nc2nc(-c3ccc(Br)cc3)cs2)n1,-3.8%,11.2µM*,?,18.2,16.6%,?
C=CCNc1nc(Nc2ccc(-c3nc4ccccc4o3)cc2)nc(N2CCOCC2)n1,-11.8%,-57.0%,-9.9%,38.5,-4.1%,14.6µM*
CC(C)c1ccc(C(=O)CSc2ncn[nH]2)cc1,-2.7%,14.1µM*,8.8%,-15.7,?,?
CCOC(=O)C1=C(Cc2ccc(OC)cc2)C(=O)c2ccccc2C1=O,?,-83.3%,10µM*,-13.9,-15.3%,7.0%
COC(=O)c1ccccc1NC(=S)NC(=O)COc1ccccc1,11.2µM*,-23.7%,5.62µM*,-6.0,7.3%,4.0%
CC(=O)Oc1ccc(C2(C)CC(C)(C)Oc3cc(OC(C)=O)ccc32)c(OC(C)=O)c1 (stereo not given),5.5%,-3.7%,22.6%,-23.7,2.5%,1.3%
O=C(C1CCC(CNS(=O)(=O)c2cccs2)CC1)N1CCN(c2ccc(F)cc2)CC1 (stereo not given),-28.7%,-52.7%,?,-23.9,-3.5%,9.2µM*
Cn1c(SCC(=O)c2ccccc2)nnc1-c1ccc(O)cc1,11.2µM*,17.2%,-0.1%,-2.7,?,?
CC(C)C(=O)NC(=S)Nc1nnn(C)n1,?,-13.4%,14.1µM*,10.5,26.4%,-0.3%
O=C(C1=COCCO1)N1CCN(S(=O)(=O)c2cccc(F)c2)CC1,/,1.0%,/,20.3,7.6%,0.1%
Oc1c(Cl)cc(CN2CCOCC2)c2cccnc12,/,-52.9%,/,5.1,-32.8%,?
O=C(C1CCN(c2nnc(-n3cccc3)s2)CC1)N1CCN(Cc2ccc3c(c2)OCO3)CC1,-2.8%,-3.1%,1.2%,25.3,-1.5%,?
COC(=O)c1cc(=O)n(-c2ccc(F)cc2)c(=Nc2ccc(F)cc2)s1,15.8µM*,-74.2%,?,-27.4,-16.5%,?
COc1cc(OC)cc(C(=O)NC(=S)Nc2nnn(C)n2)c1,25.1µM*,-12.0%,?,1.0,5.8%,15.3%
O=C(CCSCc1ccccc1F)N1CCN(c2ccccn2)CC1,5.7%,10µM*,0.8%,-1.9,22.8%,?
CCOc1ccc(-c2cc(C(=O)N/N=C/c3cccnc3)c3ccccc3n2)cc1,?,-26.9%,?,-14.0,-11.9%,?
Cc1ccc(-c2nc3sc(CCNC(=O)c4ccco4)c(C)n3n2)cc1,/,14.4%,/,/,/,/
Cc1ccc2oc(-c3ccco3)cc(=O)c2c1,?,3.55µM*,-23.8%,-23.6,3.6%,?
O=C(Nc1ccc2[nH]c(=S)sc2c1)Nc1ccccc1F,-7.7%,95.2%,8.1%,-4.2,?,?
CCOc1ccc2nc(N/C(N)=N/C(=S)Nc3ccc(OC)cc3)nc(C)c2c1,?,9.4%,1.58µM*,-9.1,-3.6%,?
SMILES,VP16 counter,BRCA1 expr up,RORgamma inh,Giardia kill,p53 reactivation,ELG1 repair inh
COC(=O)C1CN(C(=O)COc2ccccc2C)c2ccccc2O1 (stereo not given),-1.0%,-7.3%,27.6%,7.7,-0.5%,?
Cc1cc(OCc2cc(C(=O)N(C)C(C)c3ccccn3)no2)cc(C)c1Cl (stereo not given),?,11.2µM*,?,17.5,?,?
O=C(NNC(=S)Nc1ccccc1)c1cccc(Br)c1,-16.0%,32.2%,-29.6%,4.2,16.4%,?
NCCCC[C@H]1CNC(=O)C(=O)N1CCc1cccc2ccccc12,-0.8%,0.0%,-11.7%,7.5,-0.9%,14.0%
COc1ccc(NC(=O)CCSc2ccc(C)cc2)cc1S(=O)(=O)Nc1ccccc1Cl,-5.8%,-20.9%,25.0%,1.1,13.1%,?
CCN1CCN(C(CNC(=O)c2ccc3c(c2)OCO3)c2cccnc2)CC1 (stereo not given),-13.9%,66.1%,12.6%,-15.0,?,?
NC(=O)c1c(NC(=S)Nc2ccccc2)sc2c1CCCC2,?,0.0%,-123.9%,-3.9,13.1%,?
O=C1c2ccccc2C(=O)c2[nH]c(=O)[nH]c21,7.08µM*,-93.1%,3.98µM*,?,-12.6%,7.3µM*
CCC(CC)c1nnc(NC(=O)COc2ccc3c(c2)OCO3)s1,2.5%,1.3%,-3.9%,8.7,-3.0%,-19.0%
COc1ccc(C(=O)NC(=S)Nc2cccc(NC(=O)c3ccco3)c2)cc1[N+](=O)[O-],?,-25.2%,10µM*,11.4,13.3%,?
CCNC(=S)Nc1sc2c(c1C#N)CCC(C)C2 (stereo not given),?,-7.5%,11.2µM*,-20.9,7.0%,19.5%
O=C(NCc1cccs1)c1cc(-c2ccncc2)nc2ccc(Br)cc12,-3.4%,/,11.0%,/,3.9%,?
CC(C)c1ccccc1NC(=O)CCCC(=O)O,-3.7%,-23.6%,25.8%,14.0,0.5%,-3.3%
COc1ccc(N2C(=S)NC(C)(C)CC2(C)c2ccc(OC(C)=O)cc2OC(C)=O)cc1 (stereo not given),?,-12.4%,10µM*,-12.2,-0.9%,-9.5%
Cc1ccccc1/C=C/c1nc2ccccc2c(=O)n1CCc1ccccc1,-1.8%,-44.1%,-22.2%,0.4,-10.7%,16.4µM*
O=C(N/N=C/c1ccccc1O)C1SCCCS1,5.01µM*,-61.1%,0.794µM*,9.7,1.4%,0.0%
Oc1c(Cl)cc(Cl)c(Cl)c1CN1CCOCC1,/,-13.6%,/,-21.8,/,/
O=C(NCCNc1ccc2ccccc2c1)c1cccn2c(=O)c3sccc3nc12,-8.1%,/,7.6%,/,2.7%,?
CCOc1ccccc1NC(=O)C(=O)N/N=C/c1cc(Br)ccc1O,?,-67.9%,1.78µM*,-26.1,4.5%,?
CC(C)(C)c1ccc(S(=O)(=O)N2CCN(c3nc(-c4cccs4)nc4ccccc34)CC2)cc1,/,0.0%,/,?,/,/
Clc1ccc(-c2cn3ccccc3n2)cc1,-29.4%,15.6%,?,0.6,4.6%,?
N#CC(c1ccc(N)cc1)C(CC(=O)c1ccccc1)c1ccccc1 (stereo not given),/,7.8%,/,/,/,/
CCNc1nc(=S)nc(NCc2ccccc2)[nH]1,7.08µM*,/,3.16µM*,/,0.1%,18.7%
C/C(CC(=O)NCc1ccco1)=N\NC(=O)Cc1ccc(-c2ccccc2)cc1,-15.1%,-10.1%,-1.1%,-5.6,-8.5%,1.8%
